Compound activity as filed in PubChem BioAssay.
Shown are actives, neighbours in structure and some others; about 21% of the full set was active somewhere.
CHX counter = counter-screen hit for Shiga toxin inhibitors, cycloheximide; max response, %; cell reporter, cycloheximide protein synthesis inhibition counterscreen; 12% of 300,000 active; AID 2314; in the data active = max response mostly above about 13%, no sharp cut-off; inactive = mostly below about 14%; also: read at 38.3 µM for the half of the compounds with a filed dose
Pf growth 96h = P. falciparum growth inhibition at 96 hour, primary screen for plastid delayed-death inhibitors; P. falciparum luciferase reporter growth, 96 h; Potency, µM (top dose mostly 28.7 µM), most hits filed as inhibitors; 6.9% of 320,000 active; AID 504834
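Infected RBCs, 2% Hct / 0.05% parasitemia final; luciferase-reporter P. falciparum; cpd 96 h, 37 C, 5% CO2; luciferase detection reagent; luminescence.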
Pf growth 48h = inhibits P. falciparum growth in the first generation, 48 h; 5.9% of 310,000 active; AID 504832; Potency, µM (doses to about 28.7 µM), usual class: inhibitors; P. falciparum luciferase growth in erythrocytes, 48 h
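Luciferase-expressing parasites in RBCs, 2% Hct / 0.1% parasitemia final; RPMI 1640 + 0.5% Albumax; 37 C, 5% CO2, one generation; luminescence read-out, lower signal = inhibition.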
FBPA Giardia inh = inhibitors of Giardia lamblia fructose-1,6-bisphosphate aldolase | AID 2451 | purified Giardia FBPA | A8B2U2 | Potency, µM (doses to about 59.6 µM), usual class: inhibitors | 0.71% of 290,000 active; also: nearly all actives have a fitted effect of over 55% in size
Target sequence (A8B2U2 whole entry, looked up): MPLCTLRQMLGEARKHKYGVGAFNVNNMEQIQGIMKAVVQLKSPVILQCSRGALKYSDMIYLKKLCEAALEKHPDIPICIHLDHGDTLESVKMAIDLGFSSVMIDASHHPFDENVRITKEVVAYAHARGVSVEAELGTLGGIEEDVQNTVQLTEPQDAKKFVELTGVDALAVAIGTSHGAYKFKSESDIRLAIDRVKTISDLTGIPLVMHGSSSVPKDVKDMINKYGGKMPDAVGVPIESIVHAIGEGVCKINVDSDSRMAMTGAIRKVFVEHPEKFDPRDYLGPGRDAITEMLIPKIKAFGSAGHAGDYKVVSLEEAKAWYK
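Giardia FBPA (40 nM reagent) was preincubated 10 min at RT with compound (up to 57.5 uM final), then substrate plus GAPDH/TPI/NAD/arsenate coupling system with diaphorase/resazurin was added; resorufin fluorescence (525/598 nm) was read after 20 min.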
NS1 inh = inhibitors of influenza NS1 protein function. AID 2326. Potency, µM (series often up to 46.1 µM). 0.4% of 270,000 active; calls by dose curve; also: actives are rising curves; nearly all actives have a fitted effect of over 50% in size
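OD600 was taken as the measure of yeast growth restored by compound in an NS1-expressing S. cerevisiae strain. Cells had been washed out of glucose medium and diluted 1:100 into galactose -URA medium, pH 6.0.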
Shiga inhibitor = inhibitors of Shiga toxin in Vero cells; 9.2% of 290,000 active; AID 2315; inhibition, % at 38.7 µM; Vero cells, Shiga toxin protein synthesis inhibition reporter; in the data active = inhibition mostly above about 28%, no sharp cut-off; inactive = mostly below about 43%
Hits are given with their value; 0 = inactive; ? = inconclusive; - = no result given; [ ] = dose if it differs, or a comment. Unless noted, calls follow the shape of the dose curve; as a rule, active = well fitted curve in the direction sought with a large enough effect; inconclusive = small, poorly fitted or top-dose-only effect, or another doubt; inactive = no such curve, though single readings can be large; an effect the other way counts as inactive or inconclusive.

SMILES | CHX counter | Pf growth 96h | Pf growth 48h | FBPA Giardia inh | NS1 inh | Shiga inhibitor
NCC(=O)N[C@@H](CCCN=C(N)N)C(=O)NCC(=O)N[C@@H](CCC(=O)O)C(=O)N[C@@H](CO)C(=O)O | 0 | - | - | 0 | - | 0
O=C(COc1ccccc1[N+](=O)[O-])c1ccccc1 | 25 | 0 | ? | 0 | 0 | 0
COc1ccc(Cl)cc1NS(=O)(=O)c1cccc(C(=O)NCCCN2CCCC2=O)c1 | 0 | 0 | 0 | 0 | 0 | 0
Cc1cc(=O)oc(C)c1C(=O)N1CCN(C(c2ccccc2)c2ccccc2)CC1 | 0 | 9.3µM | 13µM | ? | 0 | 0
COc1ccc(N2CCN(C(=O)c3ccccc3Br)CC2)c([N+](=O)[O-])c1 | 0 | 12µM | 0[5.75 µM] | 0 | - | 0
COc1ccc(OC)c(N2C(N)=NC(N)=NC23CCCC3)c1 | 0 | 0 | 0 | 0 | 0 | 0
Cc1ccc(C)c(COc2coc(CN3CCN(C(=O)c4ccco4)CC3)cc2=O)c1 | - | ? | 11.7µM | - | - | -
COc1ccc(C2CC(c3ccccc3)Oc3c(C)ccc(C)c32)cc1 (stereo not given) | 0 | - | - | 0 | - | 0
COc1ccc(-c2c(C#Cc3ccsc3)c3cc(-c4ccc(OC)c(F)c4)ccc3n2C)cc1 | - | ? | 0 | - | - | -
O=c1c2ccccc2nc(-c2ccco2)n1/N=C/c1ccccc1O | 0 | 0 | ? | 0 | 0 | 0
NC(=O)c1cc(S(=O)(=O)N2CCN(c3cccc(Cl)c3)CC2)cs1 | 0 | 1.17µM | 0 | 0 | 0 | 0
CN1C[C@@H]2C(c3ccccc3)C3(c4ccc(C#N)cc4)CC2(C3)[C@H]1c1ccccc1 (stereo not given in full) | 0 | 10µM | 10µM | 0 | 0 | 0
CC(OC(=O)Cc1ccccc1F)C(=O)Nc1ccc(Cl)cn1 (stereo not given) | - | 0 | 0 | - | - | -
N=C(N)SCCc1ccc(OCc2ccc([N+](=O)[O-])cc2)cc1 | - | - | - | 0 | - | -
CC1CCN(CCCNC(=O)Cn2ncc3c([nH]c4ccccc43)c2=O)CC1 | 0 | ? | 0 | 0 | 0 | 0
COc1cccc(C(=O)c2c[nH]c(C(=O)NCc3ccco3)c2)c1 | 23 | 0 | 0 | 0 | 0 | 0
Cc1ccc(NC(=O)CCN2CC(C)OC(C)C2)cc1C (stereo not given) | 0 | 0 | 0 | 0 | 0 | 0
COC(=O)N1CCC2(CCN(Cc3ccccc3OC)CC2)CC1 | - | - | - | 0 | - | -
COCC(C)NC(=O)CCS(=O)(=O)c1nc(-c2ccc(OC)cc2)cc(C(F)(F)F)n1 (stereo not given) | 0 | 9.3µM | 0 | 0 | 0 | 0
Cc1nc(C)c(-c2ccc(SCC(=O)Nc3cccc(Cl)c3)nn2)s1 | 0 | 13µM | 0 | - | 0 | 0
Cc1ccccc1C(=O)N1CCC(C(=O)Nc2ccc(S(=O)(=O)N3CCCCC3)cc2)CC1 | 0 | ? | ? | - | 0 | 0
Cc1ccc(S(=O)(=O)N2CCC(C(=O)OCC(=O)N3CCCC(C)C3)CC2)cc1C (stereo not given) | - | 0 | ? | - | - | -
Cc1cn(-c2ccc(Br)cc2)[nH]c1=O | 39.3 | - | 0 | 0 | 0 | 63.6
C=CCn1cccc(C(=O)Nc2ccc(OC)c(OC)c2)c1=O | 0 | 0 | 0 | 0 | - | 0
Cn1cccc1C(=O)OCc1csc(-c2ccccc2)n1 | 22.3 | 0 | 0 | 0 | 0 | 77.1
SMILES | CHX counter | Pf growth 96h | Pf growth 48h | FBPA Giardia inh | NS1 inh | Shiga inhibitor
O=S(=O)(Nc1ccc2nc(C(F)(F)F)[nH]c2c1)c1ccccc1 | 0 | 0 | 12µM | 0 | 0 | 0
COC(=O)C(CCSC)NS(=O)(=O)c1ccccc1Br (stereo not given) | 0 | - | - | 0 | - | 0
CCOc1cc(C(=O)Nc2ccc(S(=O)(=O)Nc3cc(C)on3)cc2)cc(OCC)c1OCC | 0 | 10.4µM | ? | 0 | 0 | 0
CCn1c(C)nc2cc(C(=O)NNC(=S)Nc3ccccc3Cl)ccc21 | 40 | 0 | 0 | 0 | 0 | 51
O=C(CC1SCCNC1=O)Nc1cccc(Cl)c1 (stereo not given) | 16.6 | - | 0 | 0 | 0 | 38.9
Cc1ccc(NC(=O)C2CCN(S(=O)(=O)c3ccc4ccccc4c3)CC2)nc1 | - | 0 | 0 | - | - | -
CC(=O)c1cccc(NC(=O)c2ccc(N(Cc3ccc(C)cc3)S(C)(=O)=O)cc2)c1 | 0 | ? | - | 0 | 0 | 0
O=C(O)CCCCn1cnc2c(=S)nc[nH]c21 | - | - | - | - | 0 | -
Cc1nc2cc(C(F)(F)F)ccc2n1C1CCN(Cc2nnnn2CCc2ccccc2)CC1 | 0 | 0 | 13.1µM | 0 | 0 | 0
CC1(C)N=C(N)N=C(N)N1c1cccc(CN)c1 | 0 | 0.928µM | 0.828µM | 0 | 0 | 0
O=C(Nc1cccc(F)c1)c1ccc(Cn2cc([N+](=O)[O-])cn2)o1 | 0 | ? | 0 | 0 | - | 0
CCN1CCN(c2nnc(-c3ccccc3)c3ccccc23)CC1 | 0 | ? | 0 | 0 | 0 | 0
CS(=O)(=O)N1CCN(c2nc3ccc(Cl)cc3s2)CC1 | 0 | 0 | 0 | 0 | 0 | 0
Cc1ccc2nc(SCc3nc4ccccc4c(=O)[nH]3)[nH]c2c1 | 27 | ? | 0 | 0 | - | 69
CCOC(=O)c1c(C)nc2sc3c(=O)n(-c4ccc(C(C)=O)cc4)nnc3c2c1-c1ccc(Cl)cc1 | 0 | 0 | 0 | 0 | 0 | 0
NS(=O)(=O)c1ccc(CCNc2ccccc2[N+](=O)[O-])cc1 | 36 | 0 | 0 | 0 | 0 | 77
Cc1cccc(C(=O)N/N=C/c2ccncc2)c1 | 14.0 | ? | 0 | 0 | 0 | 0
Cc1ccc(C(C(=O)NCc2ccc(F)cc2)N(Cc2ccco2)C(=O)c2snc(C(N)=O)c2N)o1 (stereo not given) | 0 | 0 | 0 | 0 | 0 | 0
Cc1cc2oc(=O)cc(-c3ccccc3)c2c(C)c1-c1ccoc1 | 0 | - | - | 0 | - | 0
C=CCNC(=O)CSc1nnc(-c2ccc(S(=O)(=O)N3CCCC3)cc2)n1C | 0 | 0 | 0 | 0 | 0 | 0
CCC1C/C(=C\c2cc(OC)c(OC)cc2OC)C(=O)/C(=C/c2cc(OC)c(OC)cc2OC)C1 (stereo not given) | 0 | ? | 5.2µM | 0 | 0 | 0
Cc1cc(-c2csc(N)n2)c(C)n1Cc1ccco1 | 36 | ? | 0 | 0 | 0 | 0
